The values below come from PubChem BioAssay AID651821 (The Scripps Research Institute Molecular Screening Center, 2012).

The campaign covered roughly 370,000 compounds. About 4,700 (1.3%) were called active. For the sample, actives were picked, then their nearest neighbours and some compounds at random. A number with no mark means an inactive call.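 How the source made its calls: active means inhibition above the plate cutoff, the mean of all test compounds on that plate plus 3 SD (cut at about 35% in these data); inactive means the rest.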

The assay in a line: small molecules binding CAG repeat RNA – biochemical, fluorescence, primary screen (AID 651821).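 Further: 0% = DMSO alone and 100% = 100 µM mitoxantrone as full dye displacement; higher means more dye released from RNA so lower well fluorescence.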 Particulars: r(CAG) RNA repeat, TO-PRO-1 dye displacement fluorescence; at 3 µM; hits give high values.
Turning to `COC(=O)[C@]12C[C@H](CC(=O)NCc3ccccc3)C(=O)N(CCC3=CCCCC3)C1=C[C@H](C(C)C)O[C@@H]2C1CC1`, the inhibition was 3.49%. Next, `COc1ccc(NC(=O)CSCc2ccc([N+](=O)[O-])cc2)cc1OC`: -1.63%; `O=C(Nc1cccc(Cl)c1)Nc1ccccc1NS(=O)(=O)c1cccs1`: 48.5% (active); `O=C(C1=C(O)C(=O)N(c2ncccn2)C1c1cccs1)c1ccco1` (configuration not stated): -0.3%. As to `CC[C@H](C)[C@H]1CNC(=O)C(=O)N1CC1CCN(CCc2ccc(OC)c(OC)c2)CC1`, the inhibition was 3.94%. Then `CCn1cc(CN2CCCC(CNS(=O)(=O)Cc3ccccc3)C2)cn1` (configuration not stated), with 0.88%; and `C/C(=N/NC(=O)c1cc(Cl)ccc1O)C12CC3CC(CC(C3)C1)C2`, with 14.9%. With `CC1(NC(=O)CCS(=O)(=O)c2ccc(Cl)cc2)CCS(=O)(=O)C1` (configuration not stated), the inhibition is 2.03%. As for `COc1ccc(CNC(=O)COC(=O)C2=Cc3ccccc3OC2)cc1`, the inhibition is 78.9% (active). Next, `CSc1ccc(Oc2cccc3c2S(=O)(=O)N([C@H](C)c2ccccc2)C[C@@H](COCc2ccccc2)O3)cc1C`: 5.63%; `Nn1c(SCC(=O)N2c3ccccc3Sc3ccccc32)nnc1-c1n[nH]c2c1CCC2`: 12.9%; `O=C(Nc1ccc(S(=O)(=O)Nc2ncccn2)cc1)c1cncc(Br)c1`: -0.76%. Then `CCOc1ccc(N(CC(=O)Nc2c(C)n(C)n(-c3ccccc3)c2=O)S(=O)(=O)c2ccc(Cl)s2)cc1`, with 1.32%; and `COC(=O)[C@]12C[C@H](CC(=O)NCCC(C)C)C(=O)N(CCc3ccc(OC)c(OC)c3)C1=C[C@H](C(C)(C)C)O[C@@H]2C`, with 0.35%. Then `COc1ccc(S(=O)(=O)NCCc2c[nH]c3ccccc23)cc1OC`, with 35.2% (active). For the molecule `O=C(CN1CCN(c2ncc(C(F)(F)F)cc2Cl)CC1)Nc1ccc2c(c1)OCO2`, the inhibition is -4.82%.

For `COC(=O)[C@]1(Cc2ccccc2)NC=C(C(=O)c2ccccc2)[C@@H]1c1cccc(OC)c1`, the inhibition was 4.57%. Then `O=[N+]([O-])c1ccc(NS(=O)(=O)c2ccccc2)c(Cl)c1`, with 6.07%. Take `O=C(O)/C(=C/c1cccnc1)NC(=O)c1ccccc1`: the inhibition is 1.01%. Next, `COCC(C)NC(=O)COc1nncc2ccccc12` (configuration not stated): -0.71%; `C#CCN([C@H](C(=O)OC)C(C)CC)S(=O)(=O)c1ccccc1Br` (some centres not stated): -1.79%; `O=S(=O)(NC(=S)Nc1ccccc1)c1ccc(F)cc1`: 1.19%.

Regarding `C=CC1=C(C(=O)O)N2C(=O)[C@@H](NC(=O)/C(=N/OCC(=O)O)c3csc(N)n3)[C@H]2SC1`, the inhibition is 50.2% (active). Then `CC(=O)N1C(=O)/C(=C2\SC(=S)N(NC(=O)c3ccc(O)cc3)C2=O)c2ccccc21`, with 14%; and `O=C(COC(=O)c1ccc2ncsc2c1)Nc1ccc(Cl)cc1`, with 7.21%; and `NNc1cccc(C=Cc2ccccc2)cc1=O`, with 40.1% (active). As for `CCCC1=Nc2cc(C(=O)NCc3ccco3)ccc2Sc2ccccc21`, the inhibition is 2.23%. Then `COCC(=O)Nc1cc(C(=O)OC)cc(C(=O)OC)c1`, with -0.01%.

For `Cc1c(CC(=O)NCC(=O)NCC(=O)O)c(=O)oc2cc3oc4c(c3cc12)CCCC4`, the inhibition was 11.3%. For the molecule `Cc1cc(C(=O)NNC(=O)c2cccc(S(=O)(=O)N3CCOCC3)c2)c2ccccc2n1`, the inhibition is 0.6%. For `CCCC(=O)N1CCC1(C)C(=O)NS(=O)(=O)c1ccc(Cl)cc1` (configuration not stated), the inhibition is 3.6%.

On to `Cc1ccc(S(=O)(=O)N2[C@@H](c3ccccc3F)C(C(=O)O)=CC[C@H]2c2ccc(Cl)cc2)cc1`, for which the inhibition is 60.2% (active). For `COC(=O)c1sc(-c2ccc(C(C)(C)C)cc2)cc1NC(=O)/C=C/C(=O)O`, the inhibition was 36.6% (active). Next, `CCOc1ccc(OCCSc2nc3ccccc3n2CC(=O)O)cc1`: 7.86%. Next, `O=S1(=O)c2ccc(Br)cc2-n2nncc2CN1Cc1cccc(Cl)c1`: 7.4%; `CCOC(=O)[C@]12CCCC=C1N(CCCOC)C(=O)[C@@H]2CC(=O)N1CCOCC1`: 0.28%; `Cc1ccc(C(=O)N(Cc2ccccn2)CC2CCCO2)cc1` (configuration not stated): -0.73%.

Consider `CCCCCCc1cc2cc(-c3nnc(-c4cccc(OC)c4)o3)c(=O)oc2cc1O`, for which the inhibition is 0.83%. Turning to `O=C(Nc1ccccc1)Nc1nc2ccccc2s1`, the inhibition is 41.3% (active). Next, `O=C(NS(=O)(=O)c1cccs1)[C@H]1O[C@@H](n2ccc(=O)[nH]c2=O)[C@H](O)[C@@H]1O`: 1.16%; `CC(=O)Nc1ccc(C(=O)Nc2nc(-c3cc(C)n(Cc4ccccc4)c3C)cs2)cc1`: 51.7% (active). Then `COC(=O)c1ccc2nc(-c3ccc(OC)c(OC)c3)c(Cc3ccccc3)n2c1`, with 9.92%. Next, `CCCCC(=O)Nc1nnc(S(=O)(=O)N(C)Cc2ccco2)s1`: 5.48%; `O=C(c1cc(-c2ccc(Cl)s2)nc2ccccc12)N1CCOCC1`: 3.5%.

`COC(=O)Cc1csc(Nc2c(C)n(C)n(-c3ccccc3)c2=O)n1`: the inhibition was 3.58%.

`Cn1c(CNc2nc(-c3ccccc3)cs2)nnc1SCC(=O)c1ccccc1`: the inhibition was 8.83%. For `Brc1ccc(COCCc2cn(Cc3ccccc3)c3ccccc23)cc1`, the inhibition was 3.73%. Then `O=C(c1cccc(C(F)(F)F)c1)N1CC[C@H]2[C@H](CCCN2Cc2cc(F)cc(F)c2)C1`, with -2.78%; and `CCOC(=O)c1csc(NC(=O)Nc2cccc(OC)c2)n1`, with 61.3% (active); and `O=C(CN1CCCc2ccccc21)NCc1ccc(F)cc1`, with 5.24%. Then `COc1ccccc1C(=O)Nc1nc2nc(-c3ccccc3)cc(=O)n2[nH]1`, with 7.94%; and `COC(=O)c1cccc(NC(=O)CSc2nc(C)cc(=O)[nH]2)c1`, with 6.31%.
